# Sampled rows, rich in hits. Any-hit rate of the full collection: about 2.6%.
# Cruzain inh Det: inhibitors of Trypanosoma cruzi cruzain with detergent; Potency, µM, without a hit: max response, negative = inhibition, most hits filed as inhibitors; 0.43% of 200,000 active; purified cruzain, Z-FR-AMC fluorescence, 0.01% Triton; P25779; AID 1478;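 note: plate controls were neutral wells for no effect and buffer without enzyme for full effect; nearly all actives have a fitted effect of over 40% in size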
# Target sequence (P25779 123-467 limits assumed): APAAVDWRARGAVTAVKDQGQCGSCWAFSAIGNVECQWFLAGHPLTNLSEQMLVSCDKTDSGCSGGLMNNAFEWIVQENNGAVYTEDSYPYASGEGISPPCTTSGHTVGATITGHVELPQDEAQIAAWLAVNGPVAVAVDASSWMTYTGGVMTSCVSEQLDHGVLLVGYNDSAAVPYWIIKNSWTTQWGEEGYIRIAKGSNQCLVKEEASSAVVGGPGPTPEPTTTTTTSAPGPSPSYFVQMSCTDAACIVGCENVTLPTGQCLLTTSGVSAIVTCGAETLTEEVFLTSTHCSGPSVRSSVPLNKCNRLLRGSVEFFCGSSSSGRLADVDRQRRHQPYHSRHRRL
#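 Compounds were screened in titration against cruzain (1.5 nM) with 0.01% Triton X-100 to counter colloidal aggregation. Activity was the AMC fluorescence increase over 60 s after adding 2 uM Z-FR-AMC at pH 5.5.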
# Cruzain inh noDet: inhibitors of Trypanosoma cruzi cruzain without detergent. P25779. purified cruzain, Z-FR-AMC fluorescence, no detergent. Potency, µM, without a hit: max response, negative = inhibition, usual class: inhibitors. 2.3% of 200,000 active;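 note: plate controls were enzyme without inhibitor for no effect and buffer without enzyme for full effect; nearly all actives have a fitted effect of over 40% in size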
#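 Purified cruzain at 1.5 nM, pre-incubated 15 min with compound at room temperature in 100 mM sodium acetate pH 5.5, 5 mM DTT, 0.00005% Triton X-100. Reaction started with 2 uM Z-FR-AMC; AMC fluorescence increase over 60 s gives rate.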
# * marks the source's active call; other numbers are inactive results; ? = inconclusive. Calls come from the whole dose curve; as a rule, active = well fitted curve in the direction sought with a large enough effect; inconclusive = small, poorly fitted or top-dose-only effect, or another doubt; inactive = no such curve, though single readings can be large; an effect the other way counts as inactive or inconclusive. Potency is the fitted concentration of half-maximal effect.
SMILES,Cruzain inh Det,Cruzain inh noDet
COc1ccc(-c2nn(-c3ccccc3)cc2/C=N/NC(N)=S)cc1OC,1.6µM*,0.63µM*
CCc1nnc(N/N=C/c2c(Cl)cccc2Cl)n1N,-3%,-7%
Cc1cccc(NC(=O)N[C@@H]2N=C(c3ccccc3)c3ccccc3N(CC(=O)c3ccccc3C)C2=O)c1,-2%,32µM*
O=C1CC(SCc2nc3ccccc3[nH]2)C(=O)N1c1ccc(F)c(Cl)c1 (stereo unspecified),-19%,16µM*
CC(=O)c1ccc(NC(=O)c2nn(C)c3c2COc2ccccc2-3)cc1,-2%,14%
O=C(/C=C\c1ccc2c(c1)OCO2)Nc1nnc(SCC(=O)OCc2ccccc2)s1,0%,5µM*
O=C(Nc1c2c(nn1-c1ccc(Cl)cc1)CS(=O)(=O)C2)c1cccc(Cl)c1,2%,-25%
COc1ccc(/C=N/NC(=O)Cn2nc(C)c([N+](=O)[O-])c2C)cc1,-3%,15%
Cc1cc(C)c(NC(=O)C(C)n2nc(-c3ccc(C)c(C)c3)ccc2=O)c(C)c1 (stereo unspecified),-1%,28%
CC(=O)N1CCc2cc(Br)cc(S(=O)(=O)N3CCC(C(=O)Nc4cccc(C)c4C)CC3)c21,-5%,20%
O=C(O)CCN1C(=O)C(=C2CCCCCC2)SC1=S,-1%,-2%
O=C(C1=C[C@@H]2[C@H]3C(=O)N(c4ccc(Cl)cc4)C(=O)[C@H]3[C@@H](C(=O)c3ccc(Cl)cc3)N2C=C1)c1ccccc1,-6%,7.9µM*
CCOC(=O)c1cc(-c2ccccc2)n(-c2cccc(C(=O)NC(C)(C)C)c2)c1C,0%,-1%
Cc1c(NC(=O)C(C)OC(=O)c2cccs2)c(=O)n(-c2ccccc2)n1C (stereo unspecified),-1%,-7%
COc1cccc(NC(=S)/C(=C(\[O-])c2ccc(C)c([N+](=O)[O-])c2)[n+]2ccccc2)c1,-10%,25µM*
O=C(Nc1nnc(SCc2ccccc2)s1)c1cc2c(s1)CCCC2,-2%,?
Cc1cccc(N2CCN(C(=O)c3cccn4c(=O)c5cc(Cl)ccc5nc34)CC2C)c1 (stereo unspecified),1%,-1%
CCOC(=O)c1nn(-c2cccc(OC)c2)c2nc(Nc3ccccc3)cc(=O)n12,-6%,?
COCCn1c(C)cc(C(=O)COC(=O)CNC(=O)c2ccccc2)c1C,?,-30%
Cc1n[nH]c(=S)n1/N=C/c1ccccc1OCc1ccc(Cl)cc1Cl,-1%,16µM*
COC(=O)c1nnn(CC(=O)Nc2c(C)cccc2C)c1N,2%,-1%
CCn1c(O)c(/C=C2\C=Nc3ccccc32)sc1=Nc1ccc(C)cc1,3%,16µM*
O=C(NCC1(c2ccccc2)CCCC1)C(=O)Nc1cccc(Br)c1,-1%,5%
Cc1sc2c(c1C)c(=O)n(CCc1ccccc1)c(=O)n2Cc1ccc(C(C)(C)C)cc1,-1%,-4%
Cc1ccccc1-c1nc(-c2ccc(NC(=O)c3ccc4c(c3)OCO4)cc2)no1,-1%,7.9µM*
SMILES,Cruzain inh Det,Cruzain inh noDet
O=C(Nc1cccc(C(F)(F)F)c1)Nc1ccc(N2CCCC2)c(S(=O)(=O)Nc2ccccc2Cl)c1,0%,6.3µM*
N#Cc1ccc(CSc2nnc(NC(=O)C3CCCO3)s2)cc1 (stereo unspecified),-2%,-6%
CN(C)CCNc1nc(-c2ccco2)c2c(c1C#N)CC(C)(C)OC2,-5%,4%
COc1ccc2nc(NC(=O)CCc3nc(-c4ccccc4F)no3)sc2c1,0%,7.9µM*
O=C1CC(SCc2nc3ccccc3[nH]2)C(=O)N1c1ccc(Cl)cc1 (stereo unspecified),-9%,-3%
COc1ccc(OC)c(C2c3c(-c4ccc(Br)cc4)n[nH]c3C(=O)N2c2ccc(Cl)cc2)c1 (stereo unspecified),-2%,16µM*
CCOC(=O)c1nn(-c2cccc(Cl)c2)c2nc(Nc3ccccc3)cc(=O)n12,-6%,?
CC1=Nc2cc(C(=O)NCCc3ccc(Cl)cc3)ccc2Sc2c(C)ccc(C)c21,-1%,25µM*
CS(=O)(=O)c1sc2nc(-c3cccs3)cc(-c3ccccc3)c2c1N,-18%,20µM*
O=c1oc2ccccc2cc1-c1csc(Cc2nc(-c3ccc(Cl)cc3)cs2)n1,-2%,10µM*
Cc1noc2nc(C(=O)O)nc(N3CCCCC3)c12,-2%,5%
COC(=O)c1cccc(Cn2c(Cl)c(/C=N/Nc3ccccc3C)sc2=O)c1,-9%,13µM*
COc1ccc(-c2noc(-c3ccc(NC4CCCCC4)c([N+](=O)[O-])c3)n2)cc1OC,-4%,21%
CC(=O)N[C@H](Cc1c[nH]c2ccccc12)C(N)=O,2%,12%
NC(=O)CC[C@H](NC(=O)c1ccc(F)cc1)C(=O)OCC(=O)Nc1ccc(N2CCOCC2)cc1,25µM*,?
CCCOC(=O)c1cccc(Nc2nc(C(=O)OCC)nc3ccccc23)c1,-16%,?
O=C(NCCCN1CCN(c2ccc(F)cc2)CC1)c1cnn(-c2ccc(F)cc2)c1-n1cccc1,-4%,-18%
CN(C)c1ccc(NC(=O)Cn2c(SCc3ccc(F)cc3)nc3cccnc32)cc1,1%,5%
COc1cc(Nc2nc(SCc3cccc(Cl)c3)nc3ccccc23)cc(OC)c1,0%,20µM*
CCC(=O)Nc1cccc(NC(=O)c2ccc(C)c([N+](=O)[O-])c2)c1,-8%,-1%
COC(=O)c1c(NC(=O)C2c3ccccc3Oc3ccccc32)sc2c1CCC(C)C2 (stereo unspecified),-3%,-23%
CCc1nnc(NC(=O)c2ccc(S(=O)(=O)N3CCc4ccccc4C3)cc2)s1,4%,?
Fc1ccc(CSc2ccc3nnc(-c4cccs4)n3n2)cc1,-2%,?
N#Cc1c(NC(=O)COC(=O)c2ccc(F)cc2)sc2c1CCC2,2%,?
Cc1cc([P+](=O)O)c(C)n1-c1ccc(Br)cc1,4%,20µM*
SMILES,Cruzain inh Det,Cruzain inh noDet
O=S(=O)(Nc1ccc(Cl)cc1)c1cccc(S(=O)(=O)c2ccc(Cl)c(Cl)c2)c1,-4%,?
O=c1c2ccccc2nc(SCc2ccc([N+](=O)[O-])cc2)n1-c1ccccc1,0%,?
COc1ccc(OC)c(NC(=O)c2cccc(S(=O)(=O)N(Cc3ccccc3)c3ccccc3OC)c2)c1,-1%,?
COc1ccc(NS(=O)(=O)c2ccc(-n3nnc4ccccc43)c([N+](=O)[O-])c2)cc1,-6%,?
CCc1cccc(C)c1NC(=O)CN1C(=O)C2(SCC(=O)N2c2cc(C)cc(C)c2)c2ccccc21 (stereo unspecified),-3%,-16%
Cc1ccc(-n2nc(-c3ccccc3)c3cnc4cc5c(cc4c32)OCO5)cc1C,-1%,0%
COc1cc2c(cc1OC)-c1cc(N3CCCCCC3)nc(=O)n1CC2,-15%,13µM*
Cc1cccc(CSc2ccc3nnc(-c4cccs4)n3n2)c1,-4%,32µM*
Cc1ccc(-n2c(=O)c3c(c4cc(C)ccc4n3C)n(CC(=O)Nc3ccc(F)cc3)c2=O)cc1,-2%,13%
COc1ccccc1NS(=O)(=O)c1cc(NC(=O)Nc2ccc(Cl)cc2Cl)ccc1N1CCCCC1,-2%,5µM*
CC(C)N=C(NC#N)SCc1ccc(F)cc1,3%,9%
O=C(CSc1nc2c([nH]c3ccccc32)c(=O)n1-c1ccccc1)N1CCc2ccccc21,0%,-2%

# Screening data from PubChem.
